Data on 30 molecules can be found in PubChem BioAssay (NCATS).

Test [1] is described as follows: qHTS for Inhibitors of Cell Surface uPA Generation: Validation Assay (AID 493164).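 Note: RAW 264.7 macrophage cells exposed to compound for 18 h.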 In outline: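 ATP-Lite luminescence read-out: ATP remains high when uPA activity-dependent LF translocation into the cytoplasm is blocked. RAW 264.7 cells, 18 h compound exposure at 37 C; 7-point titration, 2.45 nM to 38.3 uM final.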
A general note: Quantitative high-throughput screening tests each substance at several concentrations.

Test [2] can be described thus: Validation screen for small molecules that induce DNA re-replication in SW480 colon adenocarcinoma cells (AID 504364). Note: potency is the fitted concentration of half-maximal effect. In a few lines: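 Image-based qHTS: compounds were incubated with SW480 cells for 48 hr, nuclei stained with Hoechst, and per-nucleus fluorescence intensity scanned to flag cells with excess DNA content.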
Test [3] addresses Peptidyl-prolyl cis-trans isomerase NIMA-interacting 1 (Homo sapiens) (UniProt Q13526). Kind of test: qHTS Validation Assay to Find Inhibitors of Pin1 (AID 504536; active = well fitted inhibition curve with a large enough effect in the polarisation, with a control signal flat, not every such curve was filed as active; the % refers to the polarisation; note: potency is the fitted concentration of half-maximal effect). In outline:
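Fluorescence polarization competition: compounds (titration) displace HiFluor-488-labeled Pin1-1b peptide from Pin1 (0.3 uM final) in pH 7.5 HEPES buffer with DTT, 10 min at room temperature; %Activity normalized to no-enzyme wells, curves fitted.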

For test [4], the target named is Phosphoglycerate kinase, glycosomal (Trypanosoma brucei brucei) (UniProt P07378). Kind of test: qHTS Validation Assay to Find Inhibitors of Phosphoglycerate Kinase (AID 504547). In a few lines: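 In TEA buffer (100mM, pH 7.6) containing 5mM MgCl2 and 0.01% Tween-20, the GAPDH-coupled PGK reaction proceeded for 60 minutes at room temperature before a single luminescence reading using Kinase-Glo Plus.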

Test [5] concerns the target phosphoglycerate mutase (Leishmania major) (UniProt Q4Q090). Kind of test: qHTS Validation Assay to Find Inhibitors of Phosphoglycerate Mutase (AID 504548). Note: series mostly up to about 58 µM. To be noted: Potency: inhibition qHTS. In outline:
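Lm PGAM at 1.25 nM final with substrate in 100 mM TEA pH 7.6, 5 mM MgCl2, 0.01% Tween-20; 45 min at room temperature. Kinase-GloPlus added, 10 min, end-point luminescence read.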

Test [6] concerns the target Ubiquitin carboxyl-terminal hydrolase 1 (Homo sapiens) (UniProt O94782). Kind of test: Inhibitors of USP1/UAF1: Pilot qHTS (AID 504865). Note: nearly all actives have a fitted effect of over 35% in size. Note: potency is the fitted concentration of half-maximal effect. In a few lines:
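In 50mM HEPES pH 7.8 containing 0.5mM EDTA, 1mM TCEP, 0.1 mg/ml BSA and 0.01% Tween-20, 1nM USP1/UAF1 is exposed to compound for 15 min, then Ub-Rho (150nM final) is added and fluorescence is read over time.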

A short description of test [7]: qHTS for Inhibitors of ATXN expression: Validation of Cytotoxic Assay (AID 588349). In a few lines: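 Titrated compounds are added to cultured HEK293 cells, which are then held at 37 degrees C for 72 hr; loss of intracellular ATP, measured with CellTiter Glo, indicates toxicity.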
A short description of test [8]: qHTS for Inhibitors of ATXN expression: Validation (AID 588378). Note: series mostly up to about 57 µM; nearly all actives have a fitted effect of over 75% in size. In a few lines: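 Compounds were pinned onto attached HEK293 cells carrying an ATXN2-firefly luciferase construct and incubated 24 hrs at 37 degrees C. Each well then received a fluorescent viability reagent followed by luciferase substrate for end-point luminescence.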
Test [9] addresses Galactokinase (Homo sapiens) (UniProt P51570). The test is described as follows: qHTS Validation Assay for Inhibitors of Human Galactokinase (GALK) (AID 493189). In outline:
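5 nM GALK / 100 uM galactose / 35 uM ATP, 20 mM HEPES pH8.0, 5 mM MgCl2, 60 mM NaCl, 1 mM DTT, 0.01% BSA (final). RT 1 h; Kinase-Glo Plus luminescence.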

Test [10] addresses DNA dC->dU-editing enzyme APOBEC-3G (Homo sapiens) (UniProt Q9HC16). The test is described as follows: qHTS for inhibitors of Vif-A3G interactions: Validation (AID 588379). Note: potency is the fitted concentration of half-maximal effect. In outline:
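Yellow fluorescence (Ex 488, Em 500-530) of Vif-coexpressing HeLa A3G-eYFP cells, scanned by Acumen cytometer, reports blocked A3G degradation. Cells plated at 700/well overnight at 37 deg C before compound addition, then a further overnight compound incubation at 37 deg C.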

Results filed as inconclusive are left out. Calls of active or inactive are those of the source. Unless noted, calls come from the whole dose curve; as a rule, active = well fitted curve in the direction sought with a large enough effect; inconclusive = small, poorly fitted or top-dose-only effect, or another doubt; inactive = no such curve, though single readings can be large; an effect the other way counts as inactive or inconclusive.

Chain of Peptidyl-prolyl cis-trans isomerase NIMA-interacting 1 (Homo sapiens) (Q13526 whole entry, looked up): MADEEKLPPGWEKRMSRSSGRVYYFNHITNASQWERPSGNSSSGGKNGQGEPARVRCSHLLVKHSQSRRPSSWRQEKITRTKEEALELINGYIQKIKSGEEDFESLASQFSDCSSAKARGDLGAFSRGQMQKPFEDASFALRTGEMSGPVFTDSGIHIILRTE
Chain of Galactokinase (Homo sapiens) (P51570 whole entry, looked up): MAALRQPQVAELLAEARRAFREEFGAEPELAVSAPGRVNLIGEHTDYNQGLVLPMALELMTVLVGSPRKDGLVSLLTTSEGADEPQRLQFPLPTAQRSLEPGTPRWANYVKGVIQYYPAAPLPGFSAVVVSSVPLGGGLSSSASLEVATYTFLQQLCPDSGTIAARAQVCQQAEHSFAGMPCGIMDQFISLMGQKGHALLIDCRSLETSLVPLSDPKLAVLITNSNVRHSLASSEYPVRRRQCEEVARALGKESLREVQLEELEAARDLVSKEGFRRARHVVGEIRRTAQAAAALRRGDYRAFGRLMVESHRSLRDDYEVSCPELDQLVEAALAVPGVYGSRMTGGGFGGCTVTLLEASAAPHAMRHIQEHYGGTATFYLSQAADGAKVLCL
Chain of phosphoglycerate mutase (Leishmania major) (Q4Q090 1-553): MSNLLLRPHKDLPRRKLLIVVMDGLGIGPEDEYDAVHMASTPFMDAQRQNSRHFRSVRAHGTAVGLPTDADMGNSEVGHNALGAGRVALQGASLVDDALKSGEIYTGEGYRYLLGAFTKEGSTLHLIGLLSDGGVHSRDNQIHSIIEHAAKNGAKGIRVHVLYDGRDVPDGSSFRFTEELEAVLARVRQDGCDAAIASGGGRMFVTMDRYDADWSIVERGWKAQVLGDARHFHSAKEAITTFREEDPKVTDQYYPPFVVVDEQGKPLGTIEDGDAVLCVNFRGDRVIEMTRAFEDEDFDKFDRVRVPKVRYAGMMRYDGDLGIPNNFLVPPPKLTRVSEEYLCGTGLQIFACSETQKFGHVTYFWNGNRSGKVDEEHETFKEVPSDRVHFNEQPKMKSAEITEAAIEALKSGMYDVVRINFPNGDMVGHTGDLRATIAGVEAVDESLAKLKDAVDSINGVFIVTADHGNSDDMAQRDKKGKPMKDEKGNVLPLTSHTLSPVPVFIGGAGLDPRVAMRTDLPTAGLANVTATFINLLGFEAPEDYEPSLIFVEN
Chain of Ubiquitin carboxyl-terminal hydrolase 1 (Homo sapiens) (O94782 whole entry, looked up): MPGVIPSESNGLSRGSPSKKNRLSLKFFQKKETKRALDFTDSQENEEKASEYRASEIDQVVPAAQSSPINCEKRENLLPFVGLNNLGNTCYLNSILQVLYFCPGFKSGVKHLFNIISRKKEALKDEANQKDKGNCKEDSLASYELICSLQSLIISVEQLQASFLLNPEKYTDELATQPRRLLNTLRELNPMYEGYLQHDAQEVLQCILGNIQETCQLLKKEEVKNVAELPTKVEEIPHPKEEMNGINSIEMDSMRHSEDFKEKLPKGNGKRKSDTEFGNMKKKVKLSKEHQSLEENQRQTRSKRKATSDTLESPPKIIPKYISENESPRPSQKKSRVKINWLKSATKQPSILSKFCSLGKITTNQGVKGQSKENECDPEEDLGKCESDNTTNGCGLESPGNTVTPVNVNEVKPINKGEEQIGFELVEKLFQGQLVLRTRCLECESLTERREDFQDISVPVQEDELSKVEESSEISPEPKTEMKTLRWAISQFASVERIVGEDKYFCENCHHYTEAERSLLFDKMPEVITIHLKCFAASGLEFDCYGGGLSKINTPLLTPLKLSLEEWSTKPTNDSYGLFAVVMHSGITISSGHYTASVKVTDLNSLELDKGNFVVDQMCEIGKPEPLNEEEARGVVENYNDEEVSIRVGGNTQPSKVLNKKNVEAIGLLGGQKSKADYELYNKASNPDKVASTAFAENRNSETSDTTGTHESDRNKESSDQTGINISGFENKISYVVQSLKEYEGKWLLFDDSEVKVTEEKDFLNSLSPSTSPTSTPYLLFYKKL
Chain of DNA dC->dU-editing enzyme APOBEC-3G (Homo sapiens) (Q9HC16 whole entry, looked up): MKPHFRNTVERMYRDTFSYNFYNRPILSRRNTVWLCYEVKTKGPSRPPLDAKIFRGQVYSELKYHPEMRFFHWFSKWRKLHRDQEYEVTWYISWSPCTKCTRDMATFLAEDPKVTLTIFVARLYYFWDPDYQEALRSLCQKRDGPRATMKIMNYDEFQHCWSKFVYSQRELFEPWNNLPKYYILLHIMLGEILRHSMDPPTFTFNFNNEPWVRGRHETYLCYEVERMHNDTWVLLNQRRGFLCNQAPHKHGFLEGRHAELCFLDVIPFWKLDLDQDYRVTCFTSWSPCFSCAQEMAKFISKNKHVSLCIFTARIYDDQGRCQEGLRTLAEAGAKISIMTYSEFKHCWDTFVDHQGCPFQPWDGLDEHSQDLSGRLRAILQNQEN
Chain of Phosphoglycerate kinase, glycosomal (Trypanosoma brucei brucei) (P07378 whole entry, looked up): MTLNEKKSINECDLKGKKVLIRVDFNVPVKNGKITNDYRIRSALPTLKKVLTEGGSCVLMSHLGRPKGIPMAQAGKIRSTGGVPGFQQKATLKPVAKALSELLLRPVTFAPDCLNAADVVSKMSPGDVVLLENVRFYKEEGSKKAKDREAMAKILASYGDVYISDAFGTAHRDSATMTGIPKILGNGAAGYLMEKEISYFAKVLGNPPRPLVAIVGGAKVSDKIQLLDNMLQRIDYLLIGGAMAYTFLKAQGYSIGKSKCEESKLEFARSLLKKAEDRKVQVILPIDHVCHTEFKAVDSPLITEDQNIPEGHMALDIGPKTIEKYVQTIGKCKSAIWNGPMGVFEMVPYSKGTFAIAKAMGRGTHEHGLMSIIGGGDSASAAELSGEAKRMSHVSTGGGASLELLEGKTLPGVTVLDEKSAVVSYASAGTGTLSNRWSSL

With `NCCC1CCCC(CCN)N1` (stereo unspecified), the molecule was classed as inactive in test [1]. Also, the Potency entry in [2], in [3], in [4], in test [5], in test [6] and in test [7] was “inactive” throughout. Also, the Potency entry in test [8] is “inactive”.
As for `C/C(=C\c1ccc(C(=O)O)cc1)c1ccc2c(c1)C(C)(C)CCC2(C)C`, in [1], the outcome was inactive. In addition, the Potency result in test [9], in test [2], in [5], in test [7], in test [8] and in test [10] was “inactive” in each case. For the same molecule, the Potency in test [6] is 31.6 µM (active).
Regarding `COc1cc([C@@H]2c3cc4c(cc3[C@H](O)C3COC(=O)[C@@H]32)OCO4)cc(OC)c1OC` (stereo partly specified), the outcome in test [1] was inactive. The Potency entry in [9], in test [3], in test [5] and in test [8] was “inactive” each time.
Consider `CCCCCCCCCCCCCCSCC(=O)O`, for which, in [1], the molecule was classed as inactive. The Potency entry in [2], in test [4], in test [5], in test [7] and in [8] was “inactive” throughout. In addition, the Potency in test [3] is 23.9 µM (active); in test [6] it was 25.1 µM (active).
Regarding `CN(C)S(=O)(=O)c1ccc2c(c1)/C(=C/c1cc3c([nH]1)CCCC3)C(=O)N2`, the result in [1] was inactive. The Potency result in [9], in test [4], in test [5], in test [7] and in [8] was “inactive” throughout. Further, in test [6], the Potency was 25.1 µM (active).
On to `Nc1ncnc2c1c(-c1ccc(Oc3ccccc3)cc1)cn2C1CCCC1`, for which the result in test [1] was inactive. The Potency result in [9], in test [3], in test [4], in test [5] and in test [6] was “inactive” in each case.
In the case of `CCCC(=O)NCCc1c2n(c3ccc(OC)cc13)CCCc1ccccc1-2`, the molecule was called inactive in [1]. The Potency result in test [2], in test [3], in [4] and in test [5] was “inactive” throughout.
As to `CCCCOC(=O)NS(=O)(=O)c1sc(CC(C)C)cc1-c1ccc(Cn2c(CC)nc3c(C)cc(C)nc32)cc1`, the outcome in test [1] was inactive. In addition, the Potency entry in [9], in test [3] and in test [4] was “inactive” throughout. In [6], the Potency is 56.2 µM (active).
Take `Cc1nc(N=Nc2ccc(S(=O)(=O)O)cc2S(=O)(=O)O)c(COP(=O)(O)O)c(C=O)c1O`: the molecule was classed as inactive in test [1]. Also, the Potency result in test [9], in test [2], in [4], in [5], in test [6] and in test [8] was “inactive” in each case. In addition, the Potency entry in [10] is “inactive”.
`O=c1cc(-c2ccccc2)[nH]c2nc(Cl)ccc12`: in test [1], the outcome was inactive. Also, the Potency entry in [9], in [4], in test [5], in test [7] and in test [8] was “inactive” in each case. In [2], the Potency is 1.84 µM (active).
With `NC(N)=[N+]1CCc2ccccc2C1`, in test [1], the molecule was called inactive. For the same molecule, the Potency entry in test [2], in test [3], in test [4], in test [5], in [6] and in [7] was “inactive” in each case. For the same molecule, the Potency result in test [8] was “inactive”.
In the case of `Nc1ccc(-c2ccc3ccccc3n2)cc1`, the molecule was called inactive in test [1]. For the same molecule, the Potency result in test [9], in [3], in test [4], in test [5], in test [6] and in test [7] was “inactive” each time. Moreover, in test [8], the Potency result is “inactive”.
For the molecule `CN1CCC2(CCN3CCc4c(oc5ccccc45)C3C2)N(C)C1=O` (stereo unspecified), the molecule was classed as inactive in test [1]. Besides, the Potency result in [2], in [3], in test [4], in test [5], in test [6] and in test [7] was “inactive” throughout. For the same molecule, in test [8], the Potency result was “inactive”.
Take `O=C(O)c1cc(=O)cc(C(=O)O)[nH]1`: the call in [1] was inactive. Besides, the Potency result in test [2], in test [3], in test [4], in test [5], in test [6] and in test [7] was “inactive” throughout. For the same molecule, the Potency result in [8] was “inactive”.
For the molecule `N#C/C(=C\c1ccc(O)c(O)c1)C(=O)NCCCNC(=O)/C(C#N)=C/c1ccc(O)c(O)c1`, in test [1], the result was inactive. For the same molecule, the Potency result in test [9], in [5] and in [8] was “inactive” throughout.
As for `CCCCCCC/C=C\CCCCCCCCC(=O)O`, the molecule was classed as inactive in test [1]. In addition, the Potency result in test [9], in test [2], in [5], in test [7] and in test [8] was “inactive” in each case. Further, the Potency in test [6] was 39.8 µM (active).
Turning to `CCCn1c(=O)c2[nH]c(C3CCCC3)nc2n(CCC)c1=O`, the molecule was called inactive in [1]. Moreover, the Potency result in test [9], in test [3], in test [4], in test [5], in [6] and in [8] was “inactive” in each case. Further, in test [10], the Potency entry was “inactive”.
On to `Oc1cc2c(cc1O)C(c1ccccc1)CNCC2` (stereo unspecified), for which, in [1], the molecule was called inactive. Besides, the Potency result in [2], in test [3], in test [4], in test [5], in test [6] and in test [7] was “inactive” throughout. The Potency result in test [8] was “inactive”.
As to `NC(=Nc1ccccc1)NC(=O)c1nc(Cl)c(N)nc1N`, the outcome in test [1] was inactive. The Potency entry in test [9], in test [3], in test [4], in test [5], in test [6] and in test [8] was “inactive” throughout.
`O=C1Nc2ccc(I)cc2/C1=C/c1cc(Br)c(O)c(Br)c1`: the molecule was classed as inactive in test [1]. Moreover, the Potency entry in test [9], in [2], in [4], in test [5] and in test [8] was “inactive” in each case. For the same molecule, the Potency was 44.7 µM (active) in test [6] and 4.22 µM (active) in test [10].
As for `C=CCN1CCc2c(cc(O)c(O)c2Cl)C(c2ccccc2)C1` (stereo unspecified), the molecule was called inactive in test [1]. Besides, the Potency entry in test [9], in test [3], in test [4], in test [5] and in test [6] was “inactive” throughout.
On to `N#C/C(=C\c1ccc(O)c(O)c1)C(=O)NCCc1ccccc1`, for which the result in [1] was inactive. The Potency entry in [9], in test [4], in test [5], in [6] and in test [8] was “inactive” in each case.
As to `NCC(O)C1CCCCCCC1` (stereo unspecified), the molecule was classed as inactive in test [1]. For the same molecule, the Potency result in test [2], in test [3], in test [4], in [5] and in [6] was “inactive” throughout.
`N#CC(=C(\N)Sc1ccccc1N)/C(C#N)=C(/N)Sc1ccccc1N`: in [1], the call was inactive. In addition, the Potency entry in [9], in test [3], in [5], in test [6] and in test [7] was “inactive” in each case.
For the molecule `CCC1(O)CC2CN(CCc3c([nH]c4ccccc34)[C@@](C(=O)OC)(c3cc4c(cc3OC)N(C=O)C3[C@]45CCN4CC=C[C@@](CC)([C@@H](OC(C)=O)[C@]3(O)C(=O)OC)[C@H]45)C2)C1` (stereo partly specified), in [1], the molecule was called inactive. Moreover, the Potency entry in test [9], in test [3], in test [4], in test [5], in test [6] and in test [8] was “inactive” throughout.
As to `C[C@@]1(C2CCCC2)Cc2cc(OCC(=O)O)c(Cl)c(Cl)c2C1=O`, the outcome in [1] was inactive. Also, the Potency entry in [2], in test [3], in [4], in test [5], in test [6] and in test [7] was “inactive” throughout. In test [8], the Potency result is “inactive”.
Consider `C[C@H](NC(=O)/C(C#N)=C/c1ccc(O)c(O)c1)c1ccccc1`, for which the molecule was called inactive in test [1]. The Potency result in test [9], in test [3], in test [4], in test [5] and in test [6] was “inactive” each time.
`N[C@H](C(=O)O)[C@H]1C[C@@H]1C(=O)O`: the molecule was classed as inactive in test [1]. Also, the Potency result in test [2], in [3], in [4], in test [5], in test [6] and in test [7] was “inactive” throughout. Further, the Potency entry in test [8] was “inactive”.
Take `CCCCCCN(CCCCCC)C(=O)Cc1c(-c2ccc(F)cc2)[nH]c2ccccc12`: in test [1], the molecule was called inactive. The Potency entry in test [9], in test [3], in test [4], in test [5], in [8] and in test [10] was “inactive” throughout.
Consider `C[C@]12C=CC(=O)C=C1CC[C@@H]1C2=CC[C@]2(C)[C@@H](C(=O)CN3CCN(c4cc(N5CCCC5)nc(N5CCCC5)n4)CC3)CC[C@@H]12`, for which the outcome in test [1] was inactive. Also, the Potency result in [3], in [5], in test [7] and in [8] was “inactive” throughout.
